# Test results published in PubChem BioAssay AID620 (Sanford-Burnham Center for Chemical Genomics, 2007).
# Hit rate of the full screen: of about 87,000 compounds, about 360 (0.41%) were called active. This is one part of a sample in which actives are shown more often than they occur. No stated cut-off is given here; in the data, active means cytotoxicity above about 50%; inactive means the rest.
# Assay: HT1080 cell viability loss – fluorescence readout (AID 620);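 further: cells exposed to compound overnight then 4 h with Alamar Blue; 0% = vehicle DMSO and 100% = killing control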
# Conditions: at 10 µM, hits give high values
row,SMILES,cytotoxicity
1,CCOc1ccccc1NC(=O)CSc1nnnn1-c1ccccc1,7.2% (inactive)
2,CSc1nc(-c2ccccc2)nc2[nH]ccc(=O)c12,8.6% (inactive)
3,COCCCNC(=O)CC(NS(=O)(=O)c1ccc(Cl)cc1)c1ccco1 (configuration not stated),-9.5% (inactive)
4,N#CC1=C(N)Oc2c(ccc3ccccc23)C1c1cccs1 (configuration not stated),65.3% (active)
5,CC(C)(C)C(=O)Nc1sc2c(c1C#N)CCCCC2,5.8% (inactive)
6,COC(=O)N1[C@H](C)C=C[C@]1(Cc1ccccc1)C(=O)O,90.8% (active)
7,CCC(c1nnnn1C1CCCC1)N1CCN(c2ccccc2F)CC1 (configuration not stated),-20.4% (inactive)
8,COc1nnc(-c2ccc(C)c(S(=O)(=O)NCCO)c2)c2ccccc12,12.8% (inactive)
9,CCN(CC)c1ccc(C(=S)N2CCN(c3ccccc3)CC2)cc1,-2.9% (inactive)
10,COc1ccccc1NS(=O)(=O)c1cc(Cl)ccc1OC,16.4% (inactive)
11,COC(=O)[C@@H]1C[C@@H]2CC[C@@H](O)C[C@@H]2N1Cc1ccc(-c2ccccc2)cc1,1.4% (inactive)
12,COc1ccccc1-n1cnc2cc(NCc3cccs3)ccc21,60% (active)
13,COc1ccc(C(=O)Nn2c(C)ccc2C)cc1OC,-1% (inactive)
14,CC(C)Nc1oc(Cc2cccc3ccccc23)nc1C#N,4.7% (inactive)
15,Cc1cc(C)cc(C(=O)N2CC(C)OC(C)C2)c1 (configuration not stated),-14.9% (inactive)
16,COc1ccc(C(=O)Nc2ccc(N3CCOCC3)cc2)cc1OC,-4.9% (inactive)
17,COc1ccccc1NC(=O)CSc1nnc(COc2ccc(Cl)cc2)n1Cc1ccco1,-2% (inactive)
18,CCn1c(-c2ccco2)nc2ccccc21,6.1% (inactive)
19,COc1ccccc1N1CCN(Cc2nc(N)nc(Nc3ccc(C)cc3)n2)CC1,-2.7% (inactive)
20,COCCn1c(SCC#N)nnc1-c1ccccc1,22.4% (inactive)
21,Cc1ccc(NC(=O)C2(N(CC(C)C)C(=O)Cn3nnnc3N)CCCCC2)cc1,3% (inactive)
22,COc1cc(C(=O)Nc2nc3ccccc3s2)ccc1OCc1c(C)noc1C,-13% (inactive)
23,Cc1c(C(=O)NC2CCCCC2)oc2c1C(=O)CC(C)(C)C2,-3.7% (inactive)
24,CC(=O)NC1=NN(C(C)=O)C(C)(c2cccs2)S1 (configuration not stated),65.3% (active)
25,COc1cc(C(=O)Nc2nc3ccccc3[nH]2)cc(OC)c1OC,-3.2% (inactive)

row,SMILES,cytotoxicity
1,CCOc1ccc(/C=C2/SC(=S)N(n3c(C)ccc3C)C2=O)cc1,-16.1% (inactive)
2,COc1ccc(NC(=O)CCN2CCCCC2)cc1,9% (inactive)
3,O=C(CSc1nnc(COc2ccc(Cl)cc2)o1)N1CCN(c2ccccc2)CC1,1.3% (inactive)
4,COc1cc(C2C(C#N)=C(N)Oc3cc(O)ccc32)cc(OC)c1OC (configuration not stated),64.7% (active)
5,CC(=O)Nc1ccc2c(c1)nc(CN1CCCC1)n2C,-8.7% (inactive)
6,CCOC(=O)c1cccc(NC(=O)CSc2nnc(-c3cccnc3)n2CC)c1,12.7% (inactive)
7,N#CC1=C2SCC(O)(c3ccccc3)N2C(=O)CC1c1ccccc1 (configuration not stated),63.1% (active)
8,CCOc1ccc(Br)cc1/C(C)=N\NC1=NCCN1,12.3% (inactive)
9,COC(=O)Nc1cc(C)nc2ccccc12,-9.1% (inactive)
10,COc1nc(NCc2ccco2)nc(N2CCC(C)CC2)n1,-3.4% (inactive)
11,Cc1ccc(Cc2c(C)nc3nc(SCC(=O)NCc4ccco4)nn3c2C)cc1,69.7% (active)
12,O=S(=O)(c1ccc(Cl)cc1)N1c2ccccc2Oc2nc3ccccc3nc21,3.8% (inactive)
13,CCSc1nnc(NC(=O)c2csc(C)c2)s1,25.7% (inactive)
14,O=C(CSc1nnc(COc2ccc(F)cc2)o1)N1c2ccccc2CCc2ccccc21,-8% (inactive)
15,COc1ccc2nc(NC(=O)CCn3cccc3)sc2c1,2.1% (inactive)
16,CC(=O)N1CCc2cc(C(=O)CN3CCCCC3)ccc21,-6.3% (inactive)
17,COc1cc2c(cc1OC)C1C/C(=N\O)C(CC(C)C)CN1CC2 (configuration not stated),-13.4% (inactive)
18,COc1ccc(NC(=O)/C(Cl)=C(/Cl)S(=O)(=O)Cc2ccccc2)cn1,79.3% (active)
19,CCOCC(=O)Nc1ccccc1C(=O)OCC,-3.7% (inactive)
20,CCCOc1c(OC)cccc1C1CC(=O)Nc2cc3c(cc21)OCCO3 (configuration not stated),-3.5% (inactive)
21,COc1ccc(-n2nnnc2SCC(=O)NCCc2ccc(OC)c(OC)c2)cc1,-21.1% (inactive)
22,CN1C(=O)c2ccc(S(=O)(=O)c3ccc(C(=O)O)cc3)cc2C1=O,3.3% (inactive)
23,Brc1ccc(-c2cn3c(n2)CCc2ccc4cccnc4c2-3)cc1,53.1% (active)
24,CCC(=O)Nc1nonc1-c1nc2ccccc2n1CC(C)C,2.9% (inactive)
25,COc1ccc(C(c2nnnn2C2CCCC2)N2CCN(C3CCCC3)CC2)cc1OC (configuration not stated),-1.8% (inactive)

row,SMILES,cytotoxicity
1,O=C(CCl)N(c1ccccc1)c1c[nH]c2ccccc12,71% (active)
2,COCCCNC(=O)Cn1cc2c(n1)CCC(C)C2 (configuration not stated),-3.5% (inactive)
3,Cc1ccc(Nc2cc(C)nn2-c2nc(C)cc(=O)[nH]2)cc1,65.9% (active)
4,Cc1c(NC(=O)CSc2ccccn2)c(=O)n(-c2ccccc2)n1C,1.3% (inactive)
5,CCOC(=O)N1CCN(C(=O)c2ccc3c(c2)sc2nc(-c4ccccc4)cn23)CC1,0.3% (inactive)
6,CCc1nnc(NC(=O)CSc2nccn2-c2cccc(C)c2C)s1,-9.5% (inactive)
7,O=C(NCc1cccs1)c1noc2c1CCCCC2,-0.7% (inactive)
8,CC1=C(C(=O)OCc2ccccc2)C(c2ccccc2OC(=O)c2ccc(I)cc2)NC(=O)N1CCCC(=O)O (configuration not stated),-5.3% (inactive)
9,CC(CCc1ccccc1)NC(=O)CSc1nnnn1C (configuration not stated),9.7% (inactive)
10,COC(=O)c1ccc(Oc2cc(C)nc(-n3nc(C)cc3C)n2)cc1,68.3% (active)
11,Cn1cnnc1SCC(=O)Nc1ccccc1,5.5% (inactive)
12,COc1ccc(NC(=O)c2oc3ccccc3c2NC(=O)COc2ccccc2OC)c(OC)c1,-4.5% (inactive)
13,COC(=O)Nc1nc2ccc(C(=O)c3ccccc3)cc2[nH]1,61.1% (active)
14,COc1ccc(S(=O)(=O)CCC(=O)NCCc2ccc(C)cc2)cc1,-7.2% (inactive)
15,CCOC(=O)C1=C(N)n2c(s/c(=C\c3cccs3)c2=O)=C(C(=O)OCC)C1c1cccs1 (configuration not stated),56.3% (active)
16,CC(C)(C)c1cc(NCCCn2ccnc2)n2ncc(-c3ccc(Cl)cc3)c2n1,-4.9% (inactive)
17,CCOC(=O)c1cnc(SCc2ccc(C)cc2)nc1N,5.8% (inactive)
18,O=C(NCc1ccncc1)Nc1ccc(F)cc1,14.7% (inactive)
19,CCC(=O)N1c2ccccc2NC2=C(C(=O)CCC2)C1c1cccnc1 (configuration not stated),-7% (inactive)
20,CCc1ccc(NC(=O)c2ccccc2NC(=O)C2CCCO2)cc1 (configuration not stated),-5.7% (inactive)
21,Cn1c(SCc2ccccc2Cl)nc2ccccc21,30.7% (inactive)
22,CN1C(=O)CSc2ccc(NC(=O)N3CCN(c4ccccn4)CC3)cc21,-6.2% (inactive)
23,O=C(OCC(=O)N1CCN(c2ccccc2)CC1)C1=COCCO1,-8.1% (inactive)
24,CCN(CC)CCNC(=O)c1c(O)c2c([nH]c1=O)CCCC2,0.6% (inactive)
25,CCCCN(C(=O)CNC(=O)c1ccco1)C(C(=O)NC1CCCCC1)c1ccc(OC)cc1OC (configuration not stated),-14.5% (inactive)

row,SMILES,cytotoxicity
1,CCCN1CCN(C(c2cc3cc4c(cc3[nH]c2=O)OCO4)c2nnnn2C(C)(C)C)CC1 (configuration not stated),1.4% (inactive)
2,COc1cc(CNc2ccc(C)c(C)c2)cc(OC)c1OC,54.5% (active)
3,O=C(Nc1ccc(N2CCN(Cc3ccccc3)CC2)cc1)c1ncn[nH]1,-2.9% (inactive)
4,O=C1CCc2cc(S(=O)(=O)N3CCCC3C(=O)N3CCN(c4ccccc4)CC3)ccc2N1 (configuration not stated),-3.8% (inactive)
5,COC(=O)C1=C(C)NC2=C(C(=O)CC(c3cccs3)C2)C1c1ccsc1 (configuration not stated),16.3% (inactive)
6,CCCOc1ccc2nc(NC(=O)OC)[nH]c2c1,64.1% (active)
7,CCOC(=O)N1CCN(C(=O)c2cnsn2)CC1,-5.1% (inactive)
8,CCn1c(CC(=O)Nc2ccccc2)nnc1SCC(=O)Nc1ccccc1C(=O)OC,0.7% (inactive)
9,COc1ccc(C(=O)c2ccc(OC)c(N)c2)cc1N,53.8% (active)
10,Cc1oc(-c2ccccc2F)nc1CN1CCC(C(=O)NCc2cccs2)CC1,-2.2% (inactive)
11,CNC(=S)NN(c1ccccc1)c1ccccc1,30.1% (inactive)
12,COc1ccc(NC(=O)c2ccc(-n3nc(C)cc3C)cc2)cc1OC,-17.7% (inactive)
13,COc1ccc(C)c(S(=O)(=O)Nc2ccc(OCC(=O)O)cc2)c1,-3.4% (inactive)
14,COc1ccc(CCn2nnnc2C(C(C)C)N2CCC(C(N)=O)CC2)cc1OC (configuration not stated),6% (inactive)
15,CCn1cc(C(=O)NCc2cccs2)c(=O)c2ccc(C)nc21,-4% (inactive)
16,COc1cc(CC(=O)NCc2ccc3c(c2)OCO3)cc(OC)c1OC,3.1% (inactive)
17,Brc1ccc(-c2nnc3n2-c2ccccc2CC3)cc1,2% (inactive)
18,Cc1cc(C)c(S(=O)(=O)NCC2CCC(C(=O)NCCCN3CCOCC3)CC2)c(C)c1 (configuration not stated),2.9% (inactive)
19,Cc1cc(N2CCN(C(=O)c3ccco3)CC2)n2ncc(-c3ccccc3)c2n1,5.6% (inactive)
20,O=C(O)C1C2CCC(O2)C1C(=O)Nc1cnn(Cc2ccccc2)c1 (configuration not stated),13% (inactive)
21,Cc1ccc(-n2c(-c3ccc(Br)cc3)c[n+]3c2CCc2ccc4cccnc4c2-3)cc1,63.8% (active)
22,CCc1ccc(C2(O)CC(C(F)(F)F)=NN2C(=O)Cc2ccc([N+](=O)[O-])cc2)cc1 (configuration not stated),2.2% (inactive)
